Source: PubChem BioAssay (National Center for Advancing Translational Sciences (NCATS))
Rows were chosen to be rich in hits. Some 10% of all compounds tested hit in one or more screens of this group.
HPGD inh = HPGD (human) dehydrogenase inhibition | purified HPGD, NADH fluorescence kinetic, PGE2 substrate | 150,000 tested, 4.3% active | Potency, µM, for inactives: top-dose activity change, negative = inhibition, actives largely listed as inhibitors; also: potency is read from the fitted curve at half-maximal effect
Target sequence (P15428 whole entry, looked up): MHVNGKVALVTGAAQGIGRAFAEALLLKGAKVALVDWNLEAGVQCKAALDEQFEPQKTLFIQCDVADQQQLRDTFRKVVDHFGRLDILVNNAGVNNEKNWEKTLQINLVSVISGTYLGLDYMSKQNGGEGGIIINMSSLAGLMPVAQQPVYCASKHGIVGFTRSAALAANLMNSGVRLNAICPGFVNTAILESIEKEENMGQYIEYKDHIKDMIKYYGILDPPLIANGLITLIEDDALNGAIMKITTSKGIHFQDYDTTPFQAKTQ
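NADH formation kinetics: reaction with 30 uM PGE2 and 1 mM NAD+ (final), 20 nM enzyme, Tris-HCl pH 8 with Tween 20, after 15 min compound preincubation at room temperature. Fluorescence change, last versus first of five reads.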
12-hLO inh = 12-hLO (ALOX12) enzyme inhibition; P18054; purified 12-hLO, xylenol orange hydroperoxide absorbance; Potency, µM (highest dose often 57.1 µM), without a hit: at the top dose activity change, negative = inhibition, most hits filed as inhibitors; 150,000 tested, 0.12% active; AID 1452; active = well fitted inhibition curve with a large enough effect; inconclusive = small, poorly fitted or top-dose-only effect; also: potency is read from the fitted curve at half-maximal effect; nearly all actives have a fitted effect of over 55% in size
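150 nM 12hLO, 25 mM Hepes pH 7.0 + 0.01% Triton X-100; cpd preinc 15 min RT; 40 uM arachidonic acid, 30 min RT; Fe-XO 30 min; A573/A405 ratio as read-out.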
LMNA splice mod = LMNA splicing modulation; HeLa LMNA splicing GFP/RFP minigene ratio, 48 h; Potency, µM (doses to about 46.1 µM), inactives show at the top dose ratio change, negative = inhibition, most hits filed as inhibitors; 200,000 tested, 0.01% active; active = well fitted inhibition curve with a large enough effect in the signal ratio, with a control signal flat, not every such curve was filed as active; inconclusive = small, poorly fitted or top-dose-only effect, or effect the other way, or a change in a side signal; the % refers to the signal ratio; also: potency is read from the fitted curve at half-maximal effect
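S3 HeLa stable clones carrying a lamin A-EGFP splicing minigene plus DsRed2 were seeded at 600 cells/well in Opti-MEM with 2% FBS, pin-dosed and incubated 48 h at 37°C. Acumen cytometry (488 nm) gave the GFP/RFP total-intensity ratio.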
ALDH1A1 block = ALDH1A1 (human) enzyme inhibition | P00352 | Purified ALDH1A1, NADH fluorescence, propionaldehyde substrate | Potency, µM (highest dose often 75.3 µM), for the others: at the top dose activity, negative = inhibition, actives largely listed as inhibitors | 220,000 tested, 7.3% active;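 also: potency is read from the fitted curve at half-maximal effect; plate controls were no enzyme wells and a reference inhibitor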
PNC inhibitor = blocks assembly of the perinucleolar compartment. PC3M PTB-GFP, PNC prevalence imaging, 16 h; active compounds read low. activity change (PNC), negative = inhibition, % at 10 µM. 140,000 tested, 3.1% active. AID 2417;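 active = readout at or below -70, meaning at least 70% loss of cells showing the perinucleolar compartment, a nuclear body marking cancer cells; inconclusive = readout between -30 and a set limit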;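 also: plate controls were DMSO wells for no effect and camptothecin positive control wells for full effect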
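Compounds are pinned in duplicate onto adhered PC3M cells stably expressing GFP-tagged PTB and incubated 16 h at 37 C. Cells are then fixed, nuclei stained with Hoechst, and PNC-positive cells counted.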
* marks the source's active call; other numbers are inactive results; [ ] = dose if it differs, or a comment. Unless noted, calls follow the shape of the dose curve; as a rule, active = well fitted inhibition curve with a large enough effect (not every such curve was filed as active); inconclusive = small, poorly fitted or top-dose-only effect, or another doubt; inactive = no such curve, though single readings can be large or run the other way. Unless noted, % is scaled to controls: 0 for no effect and ±100 for the full control effect.

How did Cc1ccc(N(Cc2ccco2)C(=O)c2cccc(S(=O)(=O)N(C)C)c2)cc1 do in these assays?
HPGD inh: 3.2%; 12-hLO inh: -1.7%; LMNA splice mod: 23.8%; ALDH1A1 block: 25.1µM*; PNC inhibitor: 31.5

Results for COC(=O)c1ccc(NC(=S)NC(=O)c2cc(-c3ccccc3)nc3ccccc23)cc1 ?
HPGD inh: -8.0%; 12-hLO inh: inconclusive; LMNA splice mod: 4.3%; ALDH1A1 block: 11.2µM*; PNC inhibitor: -14.1

Results for C=CCN1c2ccccc2[C@]23C[C@@H](C(=O)OC)N(S(=O)(=O)c4ccc5c(c4)OCCN5C)C2=NC(C(=O)OC)=C(C(=O)OC)[C@H]13 ?
HPGD inh: 2.8%; 12-hLO inh: -3.3%[11.4 µM]; LMNA splice mod: -9.0%[9.22 µM]; ALDH1A1 block: 5.8%[13.5 µM]

What do the screens show for `COc1ccc(NC(=S)NNC(=O)COc2ccc(Cl)cc2Cl)cc1`?
HPGD inh: 4.47µM*; 12-hLO inh: -4.6%; LMNA splice mod: -1.9%; ALDH1A1 block: 6.9%; PNC inhibitor: -7.1

How did O=C(Nc1ccc2c(c1)OCCO2)N1CCN(c2ccc(F)cc2)CC1 do in these assays?
HPGD inh: -7.2%; 12-hLO inh: 1.2%; LMNA splice mod: -24.4%; ALDH1A1 block: 2.2%; PNC inhibitor: -112.1*

What do the screens show for `O=c1c(-c2cccc(Cl)c2)nc2cncnc2n1-c1ccccc1`?
LMNA splice mod: 2.1%; ALDH1A1 block: -7.3%

Results for O=[N+]([O-])c1ccccc1/C=N/n1c(C2CCCCC2)n[nH]c1=S ?
HPGD inh: 15.8µM*; 12-hLO inh: -18.8%; LMNA splice mod: 9.0%; ALDH1A1 block: 7.08µM*; PNC inhibitor: 19.2

Results for CC(=O)c1c(NCc2ccccc2)nc(=O)n(-c2ccccc2)c1C ?
HPGD inh: -21.4%; 12-hLO inh: -5.5%; LMNA splice mod: 6.5%; ALDH1A1 block: 14.1µM*; PNC inhibitor: 13.4

What do the screens show for `O=C(c1cccs1)N(Cc1ccco1)Cc1cc2ccccc2[nH]c1=O`?
HPGD inh: -13.9%; 12-hLO inh: -8.7%; LMNA splice mod: -8.1%; ALDH1A1 block: inconclusive; PNC inhibitor: -117.0*

What do the screens show for `O=C(Cn1c(CO)nc2ccccc21)NCc1ccc2c(c1)OCO2`?
ALDH1A1 block: -4.4%

How did Cc1ccc(-c2nnc(SCC(=O)N3c4ccccc4NC(=O)C3(C)C)n2N)cc1 do in these assays?
HPGD inh: -8.7%; 12-hLO inh: -1.1%; LMNA splice mod: 7.6%; ALDH1A1 block: -10.1%; PNC inhibitor: 26.4

What do the screens show for `Cc1cc(C)nc(-n2nc(C)cc2NC(=O)CNC(C)c2ccccc2)n1` (stereo not drawn)?
HPGD inh: -3.6%; 12-hLO inh: 2.1%; LMNA splice mod: 6.5%; ALDH1A1 block: inconclusive; PNC inhibitor: 8.5

What do the screens show for `N=c1ccn2c(n1)O[C@H]1[C@@H](O)[C@@H](CO)O[C@H]12`?
HPGD inh: 4.8%; LMNA splice mod: inconclusive; ALDH1A1 block: -4.1%

Results for COc1ccc(CCC(=O)Nc2cc([N+](=O)[O-])ccc2OC)cc1 ?
HPGD inh: -15.4%; 12-hLO inh: -2.2%; LMNA splice mod: inconclusive; ALDH1A1 block: inconclusive; PNC inhibitor: -5.0

How did Cc1ccc(N2C(=O)CC(Sc3nc4ccccc4o3)C2=O)cc1Cl (stereo not drawn) do in these assays?
HPGD inh: inconclusive; 12-hLO inh: -8.8%; LMNA splice mod: inconclusive; ALDH1A1 block: 1.41µM*; PNC inhibitor: 39.1

What do the screens show for `COc1ccc(CNC(=O)CC(C)n2nc(C)cc2C)cc1` (stereo not drawn)?
LMNA splice mod: 2.3%[46 µM]

How did CN1C(=O)CC(N2CCC(c3nc4ccccc4[nH]3)CC2)C1=O (stereo not drawn) do in these assays?
HPGD inh: -3.6%; 12-hLO inh: -3.9%; LMNA splice mod: -2.2%; ALDH1A1 block: 6.1%; PNC inhibitor: -23.8

Results for CC(C)Cc1cc(C(=O)Nc2cc(Cl)ccc2Cl)no1 ?
HPGD inh: 14.1µM*; 12-hLO inh: 0.9%; LMNA splice mod: -5.9%; ALDH1A1 block: -5.0%; PNC inhibitor: 6.9

How did CC(C)=CCC1=C(O)c2ccccc2C(=O)C1=O do in these assays?
HPGD inh: -17.0%; 12-hLO inh: -4.6%; ALDH1A1 block: inconclusive

What do the screens show for `Cc1ccc(C)c(Nc2ncnc3onc(C)c23)c1`?
LMNA splice mod: 13.8%[46 µM]

What do the screens show for `Cn1cc([N+](=O)[O-])c(C(=O)Nc2cc(Oc3cccnc3)cc([N+](=O)[O-])c2)n1`?
HPGD inh: -7.1%; 12-hLO inh: 2.2%; LMNA splice mod: inconclusive; ALDH1A1 block: 12.6µM*; PNC inhibitor: inconclusive
